Laboratory results reported in the supplement of paper PMC8728848.
Many of the other results were omitted from the sample, so the strongest signals are more common in it than they were.

Key:
Assay in all cases: glycan array binding signal (z-score within array); higher = stronger binding
Settings in all cases: glycan notation: IUPAC condensed, linker removed
Fuc(a1-2)Gal = biological target: Fuc(a1-2)Gal
Procedure, shortened: (§1)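 Glycan array binding is given as a within-array Z-score, which can be read as non-binding when negative. The arrays, 3228 of them, came from the Consortium for Functional Glycomics database and were retained only where the protein sequence was available. Z-scores were averaged across arrays of the same protein sequence at different concentrations or buffers and across linkers.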

[1] = biological target: Fuc(a1-2)Gal(b1-4)Fuc(a1-3)]GlcNAc(b1-2)Man(a1-3)[Fuc(a1-2)Gal(b1-4)[Fuc(a1-3)]GlcNAc(b1-2)Man(a1-6)]Man(b1-4)GlcNAc(b1-4)GlcNAc
Procedure, shortened: as §1

[2] = biological target: Fuc(a1-2)Gal(b1-4)[Fuc(a1-3)]GlcNAc
Procedure, shortened: as §1

[3] = biological target: Fuc(a1-2)[Gal(a1-3)]Gal(b1-3)GalNAc
Procedure, shortened: as §1

[4] = biological target: Fuc(a1-2)[Gal(a1-3)]Gal(b1-3)GlcNAc(b1-2)Man(a1-3)[Fuc(a1-2)[Gal(a1-3)]Gal(b1-3)GlcNAc(b1-2)Man(a1-6)]Man(b1-4)GlcNAc(b1-4)GlcNAc
Procedure, shortened: as §1

[5] = biological target: Fuc(a1-2)[Gal(a1-3)]Gal(b1-4)[Fuc(a1-3)]Glc
Procedure, shortened: as §1

[6] = biological target: Fuc(a1-2)[GalNAc(a1-3)]Gal(b1-3)GalNAc(b1-3)Gal(a1-4)Gal(b1-4)Glc
Procedure, shortened: as §1

[7] = biological target: Fuc(a1-2)[GalNAc(a1-3)]Gal(b1-4)Glc
Procedure, shortened: as §1

[8] = biological target: Fuc(a1-2)[GalNAc(b1-3)]Gal
Procedure, shortened: as §1

[9] = biological target: Fuc(a1-3)[Gal(b1-4)]GlcNAc(b1-2)Man(a1-3)[Fuc(a1-3)[Gal(b1-4)]GlcNAc(b1-2)Man(a1-6)]Man(b1-4)GlcNAc(b1-4)[Fuc(a1-6)]GlcNAc
Procedure, shortened: as §1

[10] = biological target: Fuc(a1-3)[GalNAc(b1-4)]GlcNAc
Procedure, shortened: as §1

[11] = biological target: Gal(a1-3)Gal(b1-3)GlcNAc(b1-6)GalNAc
Procedure, shortened: as §1

[12] = biological target: Gal(a1-3)Gal(b1-4)GlcNAc(b1-2)Man(a1-3)[Gal(a1-3)Gal(b1-4)GlcNAc(b1-2)Man(a1-6)]Man(b1-4)GlcNAc(b1-4)GlcNAc
Procedure, shortened: as §1

[13] = biological target: Gal(b1-4)GlcNAc(a1-6)Gal(b1-4)GlcNAc
Procedure, shortened: as §1

[14] = biological target: Gal(b1-4)GlcNAc(b1-2)Man(a1-3)[Gal(b1-4)GlcNAc(b1-2)Man(a1-6)]Man(b1-4)GlcNAc(b1-4)GlcNAc
Procedure, shortened: as §1

[15] = biological target: Gal(b1-4)GlcNAc(b1-2)[Gal(b1-4)GlcNAc(b1-4)]Man(a1-3)[GlcNAc(b1-4)][Gal(b1-4)GlcNAc(b1-2)[Gal(b1-4)GlcNAc(b1-6)]Man(a1-6)]Man(b1-4)GlcNAc(b1-4)GlcNAc
Procedure, shortened: as §1

[16] = biological target: Gal(b1-4)GlcNAc(b1-2)[Gal(b1-4)GlcNAc(b1-6)]Man(a1-6)[Gal(b1-4)GlcNAc(b1-2)Man(a1-3)]Man(b1-4)GlcNAc(b1-4)GlcNAc
Procedure, shortened: as §1

[17] = biological target: Gal(b1-4)GlcNAc(b1-3)Gal(b1-4)GlcNAc(b1-2)Man(a1-3)[Gal(b1-4)GlcNAc(b1-3)Gal(b1-4)GlcNAc(b1-2)Man(a1-6)]Man(b1-4)GlcNAc(b1-4)[Fuc(a1-6)]GlcNAc
Procedure, shortened: as §1

[18] = biological target: Gal(b1-4)GlcNAc(b1-3)Gal(b1-4)GlcNAc(b1-2)[Gal(b1-4)GlcNAc(b1-3)Gal(b1-4)GlcNAc(b1-6)]Man(a1-6)[Gal(b1-4)GlcNAc(b1-3)Gal(b1-4)GlcNAc(b1-2)Man(a1-3)]Man(b1-4)GlcNAc(b1-4)GlcNAc
Procedure, shortened: as §1

[19] = biological target: Gal(b1-4)GlcNAc(b1-3)Gal(b1-4)GlcNAc(b1-3)Gal(b1-4)GlcNAc(b1-3)Gal(b1-4)GlcNAc(b1-2)Man(a1-3)[Gal(b1-4)GlcNAc(b1-3)Gal(b1-4)GlcNAc(b1-3)Gal(b1-4)GlcNAc(b1-3)Gal(b1-4)GlcNAc(b1-2)Man(a1-6)]Man(b1-4)GlcNAc(b1-4)[Fuc(a1-6)]GlcNAc
Procedure, shortened: as §1

[20] = biological target: Gal(b1-4)GlcNAc(b1-3)Gal(b1-4)GlcNAc(b1-3)Gal(b1-4)GlcNAc(b1-3)Gal(b1-4)GlcNAc(b1-2)[Gal(b1-4)GlcNAc(b1-3)Gal(b1-4)GlcNAc(b1-3)Gal(b1-4)GlcNAc(b1-3)Gal(b1-4)GlcNAc(b1-6)]Man(a1-6)[Gal(b1-4)GlcNAc(b1-3)Gal(b1-4)GlcNAc(b1-3)Gal(b1-4)GlcNAc(b1-3)Gal(b1-4)GlcNAc(b1-2)Man(a1-3)]Man(b1-4)GlcNAc(b1-4)[Fuc(a1-6)]GlcNAc
Procedure, shortened: as §1

[21] = biological target: Gal(b1-4)GlcNAc(b1-3)Gal(b1-4)GlcNAc(b1-3)Gal(b1-4)GlcNAc(b1-3)Gal(b1-4)GlcNAc(b1-3)Gal(b1-4)GlcNAc(b1-3)Gal(b1-4)GlcNAc(b1-2)Man(a1-3)[Gal(b1-4)GlcNAc(b1-3)Gal(b1-4)GlcNAc(b1-3)Gal(b1-4)GlcNAc(b1-3)Gal(b1-4)GlcNAc(b1-3)Gal(b1-4)GlcNAc(b1-3)Gal(b1-4)GlcNAc(b1-2)Man(a1-6)]Man(b1-4)GlcNAc(b1-4)GlcNAc
Procedure, shortened: as §1

[22] = biological target: Gal3S(b1-4)[Fuc(a1-3)]GlcNAc6S
Procedure, shortened: as §1

[23] = biological target: GalNAc(b1-4)GlcNAc(b1-3)GalNAc(b1-4)GlcNAc
Procedure, shortened: as §1

GalNAc4S6S(b1-4)GlcNAc = biological target: GalNAc4S6S(b1-4)GlcNAc
Procedure, shortened: as §1

GlcA(b1-3)Gal = biological target: GlcA(b1-3)Gal
Procedure, shortened: as §1

[24] = biological target: GlcNAc(b1-2)[GlcNAc(b1-4)]Man(a1-3)[GlcNAc(b1-2)Man(a1-6)]Man(b1-4)GlcNAc(b1-4)GlcNAc
Procedure, shortened: as §1

GlcNAc(b1-3)Gal(b1-4)Glc = biological target: GlcNAc(b1-3)Gal(b1-4)Glc
Procedure, shortened: as §1

[25] = biological target: GlcNAc(b1-3)Gal(b1-4)GlcNAc(b1-3)Gal(b1-4)GlcNAc(b1-2)Man(a1-3)[GlcNAc(b1-3)Gal(b1-4)GlcNAc(b1-3)Gal(b1-4)GlcNAc(b1-2)Man(a1-6)]Man(b1-4)GlcNAc(b1-4)GlcNAc
Procedure, shortened: as §1

MurNAc(b1-4)GlcNAc = biological target: MurNAc(b1-4)GlcNAc
Procedure, shortened: as §1

[26] = biological target: Fuc(a1-2)[Gal(a1-3)]Gal(b1-4)GlcNAc
Procedure, shortened: as §1

[27] = biological target: Fuc(a1-2)[Gal(a1-3)]Gal(b1-4)[Fuc(a1-3)]GlcNAc
Procedure, shortened: as §1

Gal(a1-4)Gal(b1-4)GalNAc = biological target: Gal(a1-4)Gal(b1-4)GalNAc
Procedure, shortened: as §1

Gal(b1-2)Gal = biological target: Gal(b1-2)Gal
Procedure, shortened: as §1

[28] = biological target: Gal(b1-3)GalNAc(b1-3)Gal(a1-4)Gal(b1-4)Glc
Procedure, shortened: as §1

Gal(b1-4)Glc6S = biological target: Gal(b1-4)Glc6S
Procedure, shortened: as §1

[29] = biological target: GlcNAc(a1-3)Gal(b1-4)GlcNAc
Procedure, shortened: as §1

[30] = biological target: GlcNAc(b1-2)Gal(b1-3)GlcNAc
Procedure, shortened: as §1

[31] = biological target: GlcNAc(b1-3)[GlcNAc(b1-6)]GlcNAc
Procedure, shortened: as §1

[32] = biological target: GlcNAc(b1-4)Gal(b1-4)GlcNAc
Procedure, shortened: as §1

[33] = biological target: GlcNAc(b1-4)GlcNAc(b1-4)GlcNAc(b1-4)GlcNAc(b1-4)GlcNAc
Procedure, shortened: as §1

[34] = biological target: Man(a1-3)[Man(a1-6)]Man(a1-6)[Man(a1-3)]Man(b1-4)GlcNAc(b1-4)GlcNAc
Procedure, shortened: as §1

[35] = biological target: Neu5Ac(a2-3)Gal(b1-3)GalNAc(b1-3)Gal(a1-4)Gal(b1-4)Glc
Procedure, shortened: as §1

[36] = biological target: Neu5Ac(a2-3)Gal(b1-3)GlcNAc
Procedure, shortened: as §1

[37] = biological target: Neu5Ac(a2-3)Gal6S(b1-4)[Fuc(a1-3)]GlcNAc
Procedure, shortened: as §1

Neu5Ac(a2-6)GalNAc = biological target: Neu5Ac(a2-6)GalNAc
Procedure, shortened: as §1

[38] = biological target: Neu5Gc(a2-3)Gal(b1-3)[Fuc(a1-4)]GlcNAc
Procedure, shortened: as §1

B1: HA-11100 (Pseudomonas aeruginosa), Q02G51_PSEAB (protein)
chain: QFNPNEIKISQQGKTTLIDQSTQRAIINWKGFDVSADEAVRFNQPGVTSSTLNRVTAGQESVIAGRISAPGQVIIYNSNGVVFSGSAKVDVGSLITTTANISDEHFRQGKLIFDQPGNPDARIVNDGSISVAEKGLAAFVAPSVANNGVINARLGTVAMAAGNAATIDLYG
glycan array binding signal (z-score) (Fuc(a1-2)Gal): -0.09 | glycan array binding signal (z-score) [1]: 3.58 | glycan array binding signal (z-score) [2]: -0.134 | glycan array binding signal (z-score) [3]: -0.312 | glycan array binding signal (z-score) [4]: 7.81 | glycan array binding signal (z-score) [5]: 0.052 | glycan array binding signal (z-score) [6]: 0.044 | glycan array binding signal (z-score) [7]: -0.174 | glycan array binding signal (z-score) [8]: -0.384 | glycan array binding signal (z-score) [9]: 3.33 | glycan array binding signal (z-score) [10]: -0.403 | glycan array binding signal (z-score) [11]: -0.463 | glycan array binding signal (z-score) [12]: 3.53 | glycan array binding signal (z-score) [13]: -0.29 | glycan array binding signal (z-score) [14]: -0.512 | glycan array binding signal (z-score) [15]: 3.28 | glycan array binding signal (z-score) [16]: 7.59 | glycan array binding signal (z-score) [17]: 10.5 | glycan array binding signal (z-score) [18]: 5.77 | glycan array binding signal (z-score) [19]: 2.99 | glycan array binding signal (z-score) [20]: 3.24 | glycan array binding signal (z-score) [21]: 1.87 | glycan array binding signal (z-score) [22]: -0.451 | glycan array binding signal (z-score) [23]: 0.008 | glycan array binding signal (z-score) (GalNAc4S6S(b1-4)GlcNAc): -0.38 | glycan array binding signal (z-score) (GlcA(b1-3)Gal): -0.243 | glycan array binding signal (z-score) [24]: -0.37 | glycan array binding signal (z-score) (GlcNAc(b1-3)Gal(b1-4)Glc): -0.359 | glycan array binding signal (z-score) [25]: 3.34 | glycan array binding signal (z-score) (MurNAc(b1-4)GlcNAc): 0.053

B2: CVNH3T (Magnaporthe grisea) (protein)
chain: GSHIGPYGNYAGNFSGSSRDICLDGARLRAECRRGDGGYSTSVIDLNRYLSNDNGHFRWVSGGGGGGGTATVTVQQGDTLRDIGRRFDCDFHEIARRNNIQNEDLIYPGQVLQVPTKGGSGGGAGNFWDSARDVRLVDGGKVLEAELRYSGGWNRSRIYLDEHIGNRNGELIHC
glycan array binding signal (z-score) (Fuc(a1-2)Gal): -0.223 | glycan array binding signal (z-score) [26]: -0.23 | glycan array binding signal (z-score) [27]: -0.226 | glycan array binding signal (z-score) (Gal(a1-4)Gal(b1-4)GalNAc): 5.47 | glycan array binding signal (z-score) (Gal(b1-2)Gal): -0.185 | glycan array binding signal (z-score) [28]: 6.38 | glycan array binding signal (z-score) (Gal(b1-4)Glc6S): -0.229 | glycan array binding signal (z-score) [29]: -0.239 | glycan array binding signal (z-score) [30]: -0.233 | glycan array binding signal (z-score) [31]: -0.222 | glycan array binding signal (z-score) [32]: -0.22 | glycan array binding signal (z-score) [33]: 5.39 | glycan array binding signal (z-score) [34]: -0.23 | glycan array binding signal (z-score) [35]: 6.23 | glycan array binding signal (z-score) [36]: -0.152 | glycan array binding signal (z-score) [37]: -0.226 | glycan array binding signal (z-score) (Neu5Ac(a2-6)GalNAc): -0.209 | glycan array binding signal (z-score) [38]: -0.175
